For some assays here: Potency and affinity values are given separately. The source made the active and inactive calls. Unless noted, the rule behind the calls is not given here.
How the values were obtained:
[1] = antimalarial activity against Dd2 strain (AID 2302;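 active = growth inhibition above 50% at the single 2 µM test dose, taken to imply half-maximal potency below 2 µM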;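 note: 0% = DMSO untreated growth and 100% = chloroquine plus artemisinin killed control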); settings: P. falciparum Dd2 in RBCs, LDH growth readout, 72 h; at 2 µM; hits give high values
[2] = human hepatoma cell viability loss – ATP luminescence, cytotoxicity control for P. falciparum antimalarial project, primary screen (AID 2303;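 active = inhibition above 50%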;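 note: 0% = DMSO wells and 100% = digitonin-killed cells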); settings: HepG2 viability, 24-48 h, at 10 µM, hits give high values
[3] = molecular target: L-lactate dehydrogenase (Plasmodium falciparum (isolate CDC / Honduras)) (UniProt Q27743); assay: PfLDH activity inhibition – cell lysate, 3D7 strain, counter-screen for P. falciparum growth inhibition project (AID 2304);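 note: 0% = vehicle and 100% = reference inhibitor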; settings: P. falciparum 3D7 crude extract, LDH APAD/NBT absorbance; at 2 µM; hits give high values
Sequence of L-lactate dehydrogenase (Plasmodium falciparum (isolate CDC / Honduras)) (Q27743 whole entry, looked up): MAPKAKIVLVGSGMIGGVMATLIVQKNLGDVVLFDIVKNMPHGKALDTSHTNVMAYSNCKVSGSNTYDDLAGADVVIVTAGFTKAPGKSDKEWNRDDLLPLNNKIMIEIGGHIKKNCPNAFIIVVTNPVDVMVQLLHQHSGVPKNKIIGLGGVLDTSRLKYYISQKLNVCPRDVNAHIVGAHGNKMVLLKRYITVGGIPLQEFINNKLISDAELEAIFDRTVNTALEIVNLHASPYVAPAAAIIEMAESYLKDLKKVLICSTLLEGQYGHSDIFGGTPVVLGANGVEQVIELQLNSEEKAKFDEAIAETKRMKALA

[4] = inhibition of 3D7 malaria parasite growth – strain 3D7 (AID 2306);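 note: 0% = DMSO wells and 100% = chloroquine plus artemisinin control wells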; settings: P. falciparum 3D7 erythrocytic growth, LDH absorbance, 72 h; at 2 µM; hits give high values
[5] = molecular target: Calcium-dependent protein kinase 1 (Plasmodium falciparum (isolate 3D7)) (UniProt P62344); assay: PfCDPK1 kinase inhibitors, biochemical, TCAMS library (AID 1159585; cut-off not given, nearly all actives have IC50 up to about 0.98 µM;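 note: inhibitors leave more ATP so luminescence rises with inhibition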); settings: recombinant PfCDPK1, Kinase-Glo ATP depletion luminescence
Sequence of Calcium-dependent protein kinase 1 (Plasmodium falciparum (isolate 3D7)) (P62344 whole entry, looked up): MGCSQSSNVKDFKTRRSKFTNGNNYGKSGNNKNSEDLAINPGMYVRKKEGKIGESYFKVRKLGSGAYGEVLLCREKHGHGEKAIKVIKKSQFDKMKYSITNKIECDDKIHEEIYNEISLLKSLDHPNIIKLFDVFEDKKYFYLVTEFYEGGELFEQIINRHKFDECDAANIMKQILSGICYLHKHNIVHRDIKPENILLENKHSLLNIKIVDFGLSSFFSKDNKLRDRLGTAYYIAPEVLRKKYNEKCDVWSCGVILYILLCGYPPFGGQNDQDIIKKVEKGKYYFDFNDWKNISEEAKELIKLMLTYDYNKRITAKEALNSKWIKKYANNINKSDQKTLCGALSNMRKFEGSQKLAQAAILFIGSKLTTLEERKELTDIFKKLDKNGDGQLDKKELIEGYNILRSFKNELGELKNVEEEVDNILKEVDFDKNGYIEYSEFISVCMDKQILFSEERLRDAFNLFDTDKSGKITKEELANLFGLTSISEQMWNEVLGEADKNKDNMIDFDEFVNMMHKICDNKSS

[6] = molecular target: Plasmodium falciparum protein kinase 6 (PK6, PF3D7_1337100) (UniProt Q8IDW1); assay: PfPK6 kinase inhibitors, biochemical, TCAMS library (AID 1159586); settings: recombinant PfPK6, Kinase-Glo ATP depletion luminescence
Sequence of Plasmodium falciparum protein kinase 6 (PK6, PF3D7_1337100) (Q8IDW1 1-305): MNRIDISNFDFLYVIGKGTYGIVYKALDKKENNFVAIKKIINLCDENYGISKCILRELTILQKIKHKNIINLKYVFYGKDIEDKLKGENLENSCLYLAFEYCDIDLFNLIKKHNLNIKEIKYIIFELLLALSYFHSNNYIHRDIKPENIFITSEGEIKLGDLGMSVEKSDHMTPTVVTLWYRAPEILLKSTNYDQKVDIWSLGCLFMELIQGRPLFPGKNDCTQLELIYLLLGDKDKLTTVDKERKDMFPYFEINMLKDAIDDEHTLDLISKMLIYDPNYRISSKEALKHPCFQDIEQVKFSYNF

[7] = molecular target: Protein kinase 7 (PK7), Plasmodium falciparum 3D7 (PF3D7_0213400) (UniProt Q7YTF7); assay: inhibition of Plasmodium PK7 catalytic activity – biochemical, TCAMS antimalarial set, Kinase-Glo luminescence (AID 1159587); settings: recombinant PfPK7, Kinase-Glo ATP depletion luminescence
Sequence of Protein kinase 7 (PK7), Plasmodium falciparum 3D7 (PF3D7_0213400) (Q7YTF7 1-343): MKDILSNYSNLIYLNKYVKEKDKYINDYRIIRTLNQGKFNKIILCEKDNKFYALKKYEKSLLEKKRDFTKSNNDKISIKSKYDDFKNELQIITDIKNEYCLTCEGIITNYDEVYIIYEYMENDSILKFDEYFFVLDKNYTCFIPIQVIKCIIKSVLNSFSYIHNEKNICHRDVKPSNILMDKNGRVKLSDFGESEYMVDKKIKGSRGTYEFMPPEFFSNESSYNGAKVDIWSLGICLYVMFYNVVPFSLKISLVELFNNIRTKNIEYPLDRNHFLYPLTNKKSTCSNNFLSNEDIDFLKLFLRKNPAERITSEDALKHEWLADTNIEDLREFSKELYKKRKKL

[8] = molecular target: Calcium-dependent protein kinase 4 (Plasmodium falciparum (isolate 3D7)) (UniProt Q8IBS5); assay: PfCDPK4 kinase inhibitors, biochemical, TCAMS library (AID 1159588; cut-off not given, nearly all actives have IC50 up to about 0.91 µM); settings: recombinant PfCDPK4, Kinase-Glo ATP depletion luminescence
Sequence of Calcium-dependent protein kinase 4 (Plasmodium falciparum (isolate 3D7)) (Q8IBS5 whole entry, looked up): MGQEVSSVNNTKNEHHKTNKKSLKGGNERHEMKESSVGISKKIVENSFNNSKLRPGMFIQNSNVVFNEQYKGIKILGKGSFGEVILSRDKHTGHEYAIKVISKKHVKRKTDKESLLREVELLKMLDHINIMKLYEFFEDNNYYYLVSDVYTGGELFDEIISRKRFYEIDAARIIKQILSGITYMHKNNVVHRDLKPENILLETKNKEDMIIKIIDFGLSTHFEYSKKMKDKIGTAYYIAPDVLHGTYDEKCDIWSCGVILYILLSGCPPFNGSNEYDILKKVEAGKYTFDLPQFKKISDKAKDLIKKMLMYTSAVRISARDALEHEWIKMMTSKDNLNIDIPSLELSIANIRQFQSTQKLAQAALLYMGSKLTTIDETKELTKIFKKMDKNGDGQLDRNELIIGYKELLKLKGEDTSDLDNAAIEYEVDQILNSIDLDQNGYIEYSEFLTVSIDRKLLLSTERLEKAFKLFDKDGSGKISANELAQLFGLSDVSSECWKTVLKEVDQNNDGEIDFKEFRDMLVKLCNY

COc1ccccc1CCN(C)CCN1CCC(NC(=O)c2ccc(-c3ccc(C(F)(F)F)cc3)cc2)CC1
inactive: growth inhibition [1] 15% | inhibition [2] 46% | inhibition [3] -2% | outcome [5] | outcome [6] | outcome [7] | outcome [8]
active: growth inhibition [4] 92%

Nc1nc2ncn(COC(COCc3ccccc3)COCc3ccccc3)c2c(=O)[nH]1 (tested in a mixture with another compound)
active: growth inhibition [1] 57% | growth inhibition [4] 86%
inactive: inhibition [2] 18% | inhibition [3] -7% | outcome [5] | outcome [6] | outcome [7] | outcome [8]

CC(CN1CCN(C)CC1)C(=O)Nc1cccc(-c2cccc(-c3nc4ccc(F)cc4[nH]3)c2)c1 (stereo not given)
inactive: inhibition [2] 23% | inhibition [3] -2% | outcome [5] | outcome [6] | outcome [7] | outcome [8]
active: growth inhibition [1] 78% | growth inhibition [4] 101%

CN1CCCN(Cc2ccc(-c3cccc(NC(=O)c4cccc(C#N)c4)c3)cc2)CC1
active: growth inhibition [1] 64% | growth inhibition [4] 101%
inactive: inhibition [2] 17% | inhibition [3] -2% | outcome [5] | outcome [6] | outcome [7] | outcome [8]

C=C(NC(=O)C1CCCCC1)C(=O)OC
active: growth inhibition [4] 93%
inactive: growth inhibition [1] 3% | inhibition [2] 15% | inhibition [3] -4% | outcome [5] | outcome [6] | outcome [7] | outcome [8]

Cc1cccc2[nH]c(-c3ccc(-c4ccc(CN5CCN(CC6CCCN(C)C6)CC5)cc4)s3)nc12 (stereo not given)
inactive: inhibition [3] -3% | outcome [5] | outcome [6] | outcome [7] | outcome [8]
active: growth inhibition [1] 99% | inhibition [2] 63% | growth inhibition [4] 101%

CN1CCCC(COc2cc3c(cc2Br)CCN3C(=O)Nc2ccc(-c3ccncc3)c(Cl)c2)C1 (stereo not given)
active: growth inhibition [1] 96% | inhibition [2] 99% | growth inhibition [4] 100%
inactive: inhibition [3] -2% | outcome [5] | outcome [6] | outcome [7] | outcome [8]

COc1ccc(NC(=O)/C=C/c2ccccc2Cl)cc1OCCN1CCC(N2CCCC2)CC1
inactive: growth inhibition [1] 23% | inhibition [2] 22% | inhibition [3] -1% | outcome [5] | outcome [6] | outcome [7] | outcome [8]
active: growth inhibition [4] 102%

c1cc(CNc2ncc(-c3ccsc3)c(-c3nccs3)n2)ccn1
active: growth inhibition [1] 81% | growth inhibition [4] 89%
inactive: inhibition [2] 18% | inhibition [3] -7% | outcome [5] | outcome [6] | outcome [7] | outcome [8]

CCC1CCCCN1S(=O)(=O)c1ccc(OC)c(N2CCN(C(=O)C(Cl)(Cl)Cl)CC2)c1 (stereo not given)
inactive: growth inhibition [1] 29% | inhibition [2] 9% | inhibition [3] 5% | outcome [5] | outcome [6] | outcome [7] | outcome [8]
active: growth inhibition [4] 89%

COc1cc(NC(=O)c2ccc(-c3ccc(C(C)=O)cc3)s2)ccc1OCCN1CCCC1
inactive: inhibition [2] 31% | inhibition [3] 3% | outcome [5] | outcome [6] | outcome [7] | outcome [8]
active: growth inhibition [1] 63% | growth inhibition [4] 100%

CS(=O)(=O)N(c1ccccc1)c1cc(C(=O)N[C@@H](Cc2ccccc2)[C@H](O)CNC2CC2)cc(N2CCCC2=O)c1
active: growth inhibition [1] 98% | growth inhibition [4] 100%
inactive: inhibition [2] 1% | inhibition [3] 4% | outcome [5] | outcome [6] | outcome [7] | outcome [8]

O=S(=O)(Nc1cccc(CCN2CCC(N3CCCCC3)CC2)c1)c1ccc(Cl)cc1
inactive: growth inhibition [1] 23% | inhibition [2] 18% | inhibition [3] -1% | outcome [5] | outcome [6] | outcome [7] | outcome [8]
active: growth inhibition [4] 94%

CCN(CC)c1nc(-c2ccccc2)cc(-c2ccccc2)c1C#N
inactive: inhibition [2] -7% | inhibition [3] 2% | outcome [5] | outcome [6] | outcome [7] | outcome [8]
active: growth inhibition [1] 66% | growth inhibition [4] 100%

Cc1nc(-c2ccccc2)nc(N2CCN(C(=O)c3ccco3)CC2)c1Cc1ccccc1F
active: growth inhibition [1] 86% | growth inhibition [4] 95%
inactive: inhibition [2] 7% | inhibition [3] 1% | outcome [5] | outcome [6] | outcome [7] | outcome [8]

COc1cccc(Nc2nc(N)c3ccccc3n2)c1
active: growth inhibition [4] 88%
inactive: growth inhibition [1] 47% | inhibition [2] 18% | inhibition [3] -2% | outcome [5] | outcome [6] | outcome [7] | outcome [8]

NC1CCN(c2nc(NCCc3ccc(O)cc3)nc(NCc3ccccc3-c3ccc(C(F)(F)F)cc3)n2)CC1
active: growth inhibition [1] 72% | growth inhibition [4] 100%
inactive: inhibition [2] 18% | inhibition [3] 1% | outcome [5] | outcome [6] | outcome [7] | outcome [8]

CN(C)CCOc1cc(NC(=O)Nc2cccc([N+](=O)[O-])c2)ccc1I
inactive: inhibition [2] 8% | inhibition [3] 6% | outcome [5] | outcome [6] | outcome [7] | outcome [8]
active: growth inhibition [1] 51% | growth inhibition [4] 102%

Cc1ccc(C2CCN(CCCCNC(=O)c3ccc(-c4ccc(C#N)cc4)cc3)CC2)c(O)c1
active: growth inhibition [1] 90% | growth inhibition [4] 100%
inactive: inhibition [2] 45% | inhibition [3] -3% | outcome [5] | outcome [6] | outcome [7] | outcome [8]

COc1cccc2c(NCc3ccccc3)nc(NCCCN3CCCCC3C)nc12 (stereo not given)
inactive: growth inhibition [1] 2% | inhibition [2] 20% | inhibition [3] 2% | outcome [5] | outcome [6] | outcome [7] | outcome [8]
active: growth inhibition [4] 90%

COc1cccc(C(=O)NC(c2ccccc2OC)c2cc(Cl)c3cccnc3c2O)c1 (stereo not given)
active: inhibition [2] 58% | growth inhibition [4] 91%
inactive: growth inhibition [1] 36% | inhibition [3] 4% | outcome [5] | outcome [6] | outcome [7] | outcome [8]

COc1cccc(C(=O)N2CCOC(CCN3CCC(c4ccccc4)CC3)(c3ccc(Cl)c(Cl)c3)C2)c1 (stereo not given)
active: growth inhibition [1] 63% | growth inhibition [4] 87%
inactive: inhibition [2] 38% | inhibition [3] -2% | outcome [5] | outcome [6] | outcome [7] | outcome [8]

Nc1ccnc(N2CCC(CCOc3cc(C(F)(F)F)nc4c(C(F)(F)F)cccc34)CC2)c1
active: growth inhibition [4] 98%
inactive: growth inhibition [1] 17% | inhibition [2] 35% | inhibition [3] -1% | outcome [5] | outcome [6] | outcome [7] | outcome [8]

COc1ccc(Oc2cnc(N)nc2N)c(C(C)C)c1
active: inhibition [2] 58% | growth inhibition [4] 97%
inactive: growth inhibition [1] -2% | inhibition [3] 4% | outcome [5] | outcome [6] | outcome [7] | outcome [8]

CC(C)C[C@@H](/C=N/N1CCNC1=O)NC(=O)[C@H](CC(C)C)NC(=O)c1ccc(OCCN2CCOCC2)cc1
inactive: inhibition [2] 21% | inhibition [3] -4% | outcome [5] | outcome [6] | outcome [7] | outcome [8]
active: growth inhibition [1] 89% | growth inhibition [4] 97%

CCc1c(C(=O)NC2CCC(N3CCC(c4ccccc4OC)CC3)CC2)[nH]c2ccc(OC)cc12 (stereo not given)
active: growth inhibition [1] 99% | growth inhibition [4] 101%
inactive: inhibition [2] 43% | inhibition [3] -5% | outcome [5] | outcome [6] | outcome [7] | outcome [8]

COc1cc2nc(NCCCOC(C)C)n3nc(-c4ccccc4)nc3c2cc1OC
active: growth inhibition [1] 97% | growth inhibition [4] 94%
inactive: inhibition [2] -3% | inhibition [3] -1% | outcome [5] | outcome [6] | outcome [7] | outcome [8]

CC(Cc1ccc(NC(=O)c2ccc(CNCc3ccccc3)cc2)cc1)N(CCc1cccc(Cl)c1)C(=O)OC(C)(C)C (stereo not given)
inactive: growth inhibition [1] 2% | inhibition [2] 16% | inhibition [3] -2% | outcome [5] | outcome [6] | outcome [7] | outcome [8]
active: growth inhibition [4] 95%

CN1CCN(c2nc(NCCc3ccc(O)cc3)nc(NCc3ccccc3-c3ccc(C(F)(F)F)cc3)n2)CC1
inactive: inhibition [2] 35% | inhibition [3] 6% | outcome [5] | outcome [6] | outcome [7] | outcome [8]
active: growth inhibition [1] 82% | growth inhibition [4] 90%

N#Cc1ccc(N(CCOc2ccc3c(c2)CCC(=O)N3)Cc2ccccc2C(F)(F)F)cc1C(F)(F)F
active: growth inhibition [1] 64% | growth inhibition [4] 98%
inactive: inhibition [2] 19% | inhibition [3] 1% | outcome [5] | outcome [6] | outcome [7] | outcome [8]

O=S(=O)(NCCN1CCCC1)c1ccc(-c2ccc(CNCc3ccsc3)cc2)s1
inactive: growth inhibition [1] 40% | inhibition [2] 31% | inhibition [3] 7% | outcome [5] | outcome [6] | outcome [7] | outcome [8]
active: growth inhibition [4] 99%

O=C(/C=C/c1ccc(Cl)c(Cl)c1)NCCCCCN1CCC(NC(=S)Nc2ccc(Cl)cc2)CC1
inactive: growth inhibition [1] 41% | inhibition [3] -1% | outcome [5] | outcome [6] | outcome [7] | outcome [8]
active: inhibition [2] 62% | growth inhibition [4] 99%

O=C(Nc1ccc(Cl)cc1C(=O)Nc1cccc(F)c1)c1ccc([N+](=O)[O-])cc1
inactive: inhibition [2] 10% | inhibition [3] 0% | outcome [5] | outcome [6] | outcome [7] | outcome [8]
active: growth inhibition [1] 54% | growth inhibition [4] 89%

COc1ccc(CC(=O)NC(CCN2CCC3(CCc4ccccc43)CC2)c2ccc(Cl)c(Cl)c2)cc1 (stereo not given)
inactive: inhibition [2] 28% | inhibition [3] -1% | outcome [5] | outcome [6] | outcome [7] | outcome [8]
active: growth inhibition [1] 75% | growth inhibition [4] 90%

N#Cc1ccc(-c2ccc(C(=O)NCCCCN3CCC(c4cn(CCO)c5ccccc45)CC3)cc2)cc1
inactive: growth inhibition [1] 43% | inhibition [2] 23% | inhibition [3] 4% | outcome [5] | outcome [6] | outcome [7] | outcome [8]
active: growth inhibition [4] 93%

CN1CCN(Cc2cccc(-c3ccc4c(Nc5ccc(Oc6ccccc6)cc5)ccnc4c3)c2)CC1
inactive: inhibition [2] 41% | inhibition [3] 6% | outcome [5] | outcome [6] | outcome [7] | outcome [8]
active: growth inhibition [1] 100% | growth inhibition [4] 101%

CCCNC(=O)c1cncc(-c2ccc(CNC3Cc4ccccc4C3)cc2)c1
inactive: growth inhibition [1] 21% | inhibition [2] 9% | inhibition [3] -8% | outcome [5] | outcome [6] | outcome [7] | outcome [8]
active: growth inhibition [4] 97%

O=C(Nc1cc(C(F)(F)F)cc(C(F)(F)F)c1)Nc1cc(C(F)(F)F)cc(C(F)(F)F)c1
inactive: inhibition [2] 5% | inhibition [3] -7% | outcome [5] | outcome [6] | outcome [7] | outcome [8]
active: growth inhibition [1] 101% | growth inhibition [4] 97%

CCCCNC[C@@H](O)[C@H](Cc1ccccc1)NC(=O)c1cc2c3c(c1)c(CC)cn3CCS(=O)(=O)N2C
active: growth inhibition [1] 98% | growth inhibition [4] 99%
inactive: inhibition [2] -6% | inhibition [3] -3% | outcome [5] | outcome [6] | outcome [7] | outcome [8]

CC(=O)NCCCCC1NC2(C(=O)N(Cc3ccc(C(C)(C)C)cc3)c3ccccc32)C2C(=O)N(C3CCCCC3)C(=O)C12 (stereo not given)
active: growth inhibition [1] 71% | growth inhibition [4] 91%
inactive: inhibition [2] -2% | inhibition [3] -3% | outcome [5] | outcome [6] | outcome [7] | outcome [8]
